Assay results as given in the OligoGym collection.
Note: reference of the scale not given here.

These sequences were tested against LRRC45 (assay: pooled miR-30 sensor sort-seq; sequence = guide strand). Details: shRNA.
For TTCAGCTCAGCTGACATGCTGG, the sensor-assay potency score (higher = more potent) was -0.387.
Sequence TTGGCAGCAGACAAGTCTCTGA has a sensor-assay potency score (higher = more potent) of -0.793.
For TTGAGAGCGTTGATGATGGAGT, the sensor-assay potency score (higher = more potent) was -0.215.
Sequence TAGACTCCCGCTCTGCAGCTTC has a sensor-assay potency score (higher = more potent) of -0.306.
Work on TGACTGATCTGGTTGTTGCGGA yielded a sensor-assay potency score (higher = more potent) of 0.13.
TGAACTTCCGCTCCAACTCGTC showed a sensor-assay potency score (higher = more potent) of -0.925.

Each sequence was assayed against LRRC8D in the same assay as above. Details: shRNA.
TTGTAGCTCACATCTAAGCATC gave a sensor-assay potency score (higher = more potent) of -1.4.
TAAGGTGCCGCAACTCTCGGAG was tested, and the sensor-assay potency score (higher = more potent) was 0.33.
Work on TGATCTTCCACAACAAGCCCGC yielded a sensor-assay potency score (higher = more potent) of -0.444.
TATAGATCAAGTCACTATCTTC showed a sensor-assay potency score (higher = more potent) of -0.519.
In the case of TTTTTGAGCAAATACACCCAGG, the sensor-assay potency score (higher = more potent) is reported as -0.941.
Sequence TTTGTAAACATTCAGTAGCGGC has a sensor-assay potency score (higher = more potent) of -0.948.
With TTATCCAGGATTGTCATGCTGG the sensor-assay potency score (higher = more potent) was -0.286.
For TAGCTCACATCTAAGCATCTGA, the sensor-assay potency score (higher = more potent) was 0.32.
For TTAAGTACAACTCTCGAAGGTT, the sensor-assay potency score (higher = more potent) was 0.166.
TAACATAACAACAGCTAGGTAA gave a sensor-assay potency score (higher = more potent) of -0.029.
TTAACATAACAACAGCTAGGTA gave a sensor-assay potency score (higher = more potent) of -0.589.
In the case of TTATGAATGACTAACTTTGTAA, the sensor-assay potency score (higher = more potent) is reported as -0.367.

These sequences were tested against LSG1 in the same assay as above. Details: shRNA.
TTCTGTTCCTCTTCTAGCCGGA showed a sensor-assay potency score (higher = more potent) of 0.394.
Work on TAGCTCCTTAAAGAGCTCCAGT yielded a sensor-assay potency score (higher = more potent) of -1.06.
For TTTCGAGCATCTACTATCTGGA, the sensor-assay potency score (higher = more potent) was -0.305.
TTGTGTATCTGCCTCTTCTGTG showed a sensor-assay potency score (higher = more potent) of -0.396.
In the case of TTGATTGTTGAACTCTTACCAA, the sensor-assay potency score (higher = more potent) is reported as -0.2.
Work on TGTGTCTCGTGAACCATCCCTT yielded a sensor-assay potency score (higher = more potent) of 0.477.
TTGTGTGCAACCAGGAGTCAGT was tested, and the sensor-assay potency score (higher = more potent) was -0.781.
With TTGAACTCTTACCAACATTAGG the sensor-assay potency score (higher = more potent) was -1.3.
Sequence TTGCTTTGTCTATCATCTCTGT has a sensor-assay potency score (higher = more potent) of -0.0591.
TGATTGTTGAACTCTTACCAAC showed a sensor-assay potency score (higher = more potent) of -1.62.
TAATATTAAGTTTTTCAGCTAC gave a sensor-assay potency score (higher = more potent) of -0.362.
With TTGTTGAACTCTTACCAACATT the sensor-assay potency score (higher = more potent) was -1.39.

What follows are sequences tested against LTA4H in the same assay as above. Details: shRNA.
For TAAACTTCATTCTTCCTTGTTC, the sensor-assay potency score (higher = more potent) was 0.185.
Sequence TTTGTATCCAAAACCAGGCTGC has a sensor-assay potency score (higher = more potent) of 0.416.
Work on TTTTTCTATTGTAAGGTCCTTT yielded a sensor-assay potency score (higher = more potent) of 0.0919.
In the case of TATATCTGTCAGATCAACCACA, the sensor-assay potency score (higher = more potent) is reported as 0.143.
For TTGGAGAGTGACTTGTCGCCTG, the sensor-assay potency score (higher = more potent) was 0.145.
TGTAACTTTGTCTTTCTCCAAG showed a sensor-assay potency score (higher = more potent) of -0.956.
TTGATTGAGAACATCAACCTTA was tested, and the sensor-assay potency score (higher = more potent) was 0.904.
With TTGTCCATTGATCACTACTTTT the sensor-assay potency score (higher = more potent) was -1.71.
Work on TTGATGAGAAGAGAGATCCTTC yielded a sensor-assay potency score (higher = more potent) of 0.703.
With TTCATGTGCAATGACATTGGAG the sensor-assay potency score (higher = more potent) was -0.277.
